Values joined by “and” are separate entries in the source; they are usually repeats but may differ in a detail not shown here. Equal entries are not always repeated. Records with an inconclusive call do not appear. A structure can be active in one record and inactive in another. Active and inactive are the calls of the source. Unless noted, calls come from the whole dose curve; as a rule, active = well fitted curve in the direction sought with a large enough effect in the repeat runs; inconclusive = weak or mixed curves; inactive = no such curve, though single readings can be large; an effect the other way counts as inactive or inconclusive.

For ten compounds, Potency, outcome and activity change, positive = activation results are on record in PubChem BioAssay (Tox21).

Assay [1] is described as follows: qHTS assay to identify small molecule antagonists of the estrogen related receptor (ERR) signaling pathway from Tox21 library - cell viability counter screen (AID 1224834). Note: nearly all actives have a fitted effect of over 30% in size. Note: potency is the fitted concentration of half-maximal effect. The gist of the method:
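After 17.5 h of compound exposure at 37 C, ERR cells are incubated with CellTiter-Fluor for 30 min and fluorescence intensity serves as the viability measure.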
(In general: Quantitative high-throughput screening tests each substance at several concentrations.)

Assay [2] in a line: qHTS assay to identify small molecule antagonists of the constitutive androstane receptor (CAR) signaling pathway - cell viability counter screen (AID 1224837). Note: nearly all actives have a fitted effect of over 45% in size. Note: potency is the fitted concentration of half-maximal effect. The gist of the method:
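Counter screen run in HepG2-CYP2B6-hCAR cells: 4 hr settle, compound titration (15 concentrations) with 50 nM CITCO, 23 hr at 37 C/5% CO2, CellTiter-Fluor fluorescence.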

The target in assay [3] is Nuclear receptor subfamily 1 group I member 3 (Homo sapiens) (UniProt Q14994). The assay is described as follows: qHTS assay to identify small molecule antagonists of the constitutive androstane receptor (CAR) signaling pathway (AID 1224838).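 Note: HepG2 cells stably expressing hCAR with CYP2B6 luciferase reporter stimulated by CITCO; nearly all actives have a fitted effect of over 40% in size.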 Put shortly:
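Cell line: HepG2 double-stable for hCAR and CYP2B6-2.2kb reporter. Agonist: CITCO, 50 nM final. Compounds: 15 concentrations, 24 h, 37 C. Detection: ONE-Glo luminescence.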

Assay [4] shares this target. Briefly: qHTS assay to identify small molecule agonists of the constitutive androstane receptor (CAR) signaling pathway (AID 1224839).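 Note: HepG2 cells stably carrying human CAR and a CYP2B6 luciferase reporter; nearly all actives have a fitted effect of over 15% in size.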 Put shortly: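 Readout: firefly luciferase luminescence via ONE-Glo. System: HepG2 double-stable for hCAR and CYP2B6-2.2kb. Conditions: 15-point compound titration, PK11195 at 0.75 uM final, 24 h incubation.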
The nature of assay [5]: qHTS assay to identify small molecule antagonists of the estrogen related receptor signaling pathway with the pleiotropic PPARgamma coactivator (PGC) from Tox21 10K library - cell viability counter screen (AID 1224840; active = well fitted cell-killing curve with a large enough effect in the repeat runs, not every such curve was filed as active; note: nearly all actives have a fitted effect of over 40% in size; note: potency is the fitted concentration of half-maximal effect). The gist of the method:
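Following seeding of 2,000 PGC/ERR cells/well and 6 hours' incubation, test compounds were delivered in DMSO. The plates then sat 17.5 hours at 37 C before a fluorogenic live-cell protease reagent (CellTiter-Fluor) was read after 30 min.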

The target in assay [6] is Thyrotropin receptor (Homo sapiens) (UniProt P16473). The assay is described as follows: qHTS assay to identify small molecule agonists of the thyroid stimulating hormone receptor (TSHR) signaling pathway (AID 1224843; calls by dose curve; note: nearly all actives have a fitted effect of over 45% in size). Put shortly:
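HEK293 cells stably bearing the thyrotropin receptor were plated at 800 cells/well and challenged with compound (30 min, RT). Accumulated cAMP was quantified via cAMP-d2 competing for cryptate-tagged antibody.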

Assay [7] is described as follows: qHTS assay to identify small molecule agonists of the hypoxia (HIF-1) signaling pathway - cell viability counter screen (AID 1224844; calls by dose curve; note: nearly all actives have a fitted effect of over 50% in size). The gist of the method:
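Cells (HRE-bla ME-180, 2,000 per well) sat 5 hrs at 37C, got compound for 17 hrs, were read for CCF4-AM FRET, and were finally lysed with CellTiter-Glo for a 30 min room-temperature luminescence read.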

Assay [8] in a line: qHTS assay to identify small molecule agonists of H2AX (AID 1224845; active = well fitted activation curve with a large enough effect in the signal ratio in the repeat runs, not every such curve was filed as active; the % refers to the signal ratio). Put shortly: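 Phospho-H2AX Ser139 measured by HTRF (ex 320 nm; em 665 and 620 nm) after 24 hr antibody incubation. Compounds, 15 concentrations, 0.76% DMSO, were applied to CHO-K1 cells for 3hr at 37C before lysis.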
Assay [9] can be described thus: qHTS assay to identify small molecule agonists of the hypoxia (HIF-1) signaling pathway (AID 1224846; active = well fitted activation curve with a large enough effect in the signal ratio in the repeat runs, not every such curve was filed as active; the % refers to the signal ratio). Put shortly:
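A low-serum medium (0.5% dialyzed FBS) holding 2,000 HRE-bla ME-180 cells per well is preincubated for 5 hrs, dosed with compounds by pintool, and kept a further 17 hrs at 37C, 5% CO2 before CCF4-AM FRET detection of beta-lactamase.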

Assay [10] can be described thus: qHTS assay to identify small molecule agonists of H2AX - cell viability counter screen (AID 1224847; calls by dose curve;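 note: wild-type CHO-K1 cells; top concentration of the series differs between compounds; nearly all actives have a fitted effect of over 30% in size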). Put shortly: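 For this counter screen, overnight-attached CHO-K1 cells received test compounds (15 concentrations, 0.76% DMSO final); 3 hr later at 37C, CellTiter-Glo reagent was added and luminescence recorded after 30 min at room temperature.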
Assay [11] is described as follows: qHTS RealTime-Glo MT Cell Viability Assay in HepG2 cells - 24 hour (AID 1224867). Note: nearly all actives have a fitted effect of over 50% in size. Put shortly: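 Tox21 10K library screened in qHTS format on HepG2 cells carrying RealTime-Glo reagents. Compounds were added after a 5 h preincubation, and the luminescent signal from continuous culture was measured repeatedly during 40 h treatment.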
Assay [12] in a line: qHTS RealTime-Glo MT Cell Viability Assay in HEK293 cells - 32 hour (AID 1224868). Note: nearly all actives have a fitted effect of over 50% in size. Note: potency is the fitted concentration of half-maximal effect. Put shortly: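 Luminescence generated by NanoLuc from substrate produced by living HEK293 cells served as the viability signal. Each value reflects the reading at its stated time point during continuous 40 h compound exposure at 37 C.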
A short description of assay [13]: A CellTox Green Cytotoxicity Assay to monitor cytotoxicity in HEK293 cells - 0 hour (AID 1224869). Note: nearly all actives have a fitted effect of over 50% in size. The gist of the method: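 Fluorescence intensity, read at 0, 8, 16, 24, 32 and 40 h of compound treatment, reflected dye binding to DNA of dead HEK293 cells; compounds (23 nL, DMSO) were added 5 h after plating cells with reagent.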
Assay [14] is described as follows: qHTS RealTime-Glo MT Cell Viability Assay in HepG2 cells - 40 hour (AID 1224870). Note: nearly all actives have a fitted effect of over 50% in size. Note: potency is the fitted concentration of half-maximal effect. Put shortly:
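Real-time viability: cells seeded at 600 per well together with NanoLuc and cell-permeant prosubstrate, compounds added after 5 h incubation. Luminescence tracked at 0, 8, 16, 24, 32 and 40 h of exposure.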

Assay [15] has as its target Luciferin 4-monooxygenase (Photinus pyralis) (UniProt P08659). Briefly: qHTS assay to identify small molecule inhibitors of firefly luciferase (AID 1224835). Note: nearly all actives have a fitted effect of over 25% in size. Note: potency is the fitted concentration of half-maximal effect. The gist of the method:
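Inhibition of purified Photinus luciferase is measured by luminescence. Substrate levels (D-luciferin, ATP) sit at their KM values. Each compound is tested in a concentration series.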

The nature of assay [16]: qHTS assay to identify small molecule antagonists of the estrogen related receptor signaling pathway with the pleiotropic PPARgamma coactivator (PGC) from Tox21 10K library (AID 1224841; call rule not given here). Put shortly: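 qHTS antagonist format: PGC/ERR cells, 2k/well, compound in DMSO by pin transfer after 6 h attachment, 18 h treatment at 37 C, One-Glo luminescence read at 30 min.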
The nature of assay [17]: qHTS assay to identify small molecule agonists of the estrogen related receptor signaling pathway with the pleiotropic PPARgamma coactivator (PGC) from Tox21 10K library (AID 1224842). Note: nearly all actives have a fitted effect of over 15% in size. The gist of the method:
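Luminescence from One-Glo (30 min, room temperature) measured after PGC/ERR cells had 18 h at 37 C with pinned compound (23 nL in DMSO). Cells had been seeded at 2,000 per well and pre-incubated 6 h.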

Assay [18] can be described thus: qHTS assay to identify small molecule antagonists of the estrogen related receptor (ERR) signaling pathway from Tox21 library (AID 1224848). Note: nearly all actives have a fitted effect of over 50% in size. The gist of the method:
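Reading was by luminescence 30 min after ONE-Glo addition. Before that, ERR cells at 2,000 per well had rested 6 h at 37 C/5% CO2 and then received pin-tooled compounds in DMSO for 18 h at 37 C.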

Assay [19] is described as follows: qHTS assay to identify small molecule agonists of the estrogen related receptor (ERR) signaling pathway from Tox21 library (AID 1224849; calls by dose curve; note: nearly all actives have a fitted effect of over 15% in size). As to conditions: ERR reporter cell line, ONE-Glo luciferase, 18 h. The gist of the method:
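Screening used an NTP-provided ERR luciferase cell line. Compounds in DMSO were added 6 h after seeding and left 18 h at 37 C before a 30 min ONE-Glo step and luminescence reading.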
% is set by controls: 0 for no effect and ±100 for the full control effect.

Sequence of Nuclear receptor subfamily 1 group I member 3 (Homo sapiens) (Q14994 whole entry, looked up): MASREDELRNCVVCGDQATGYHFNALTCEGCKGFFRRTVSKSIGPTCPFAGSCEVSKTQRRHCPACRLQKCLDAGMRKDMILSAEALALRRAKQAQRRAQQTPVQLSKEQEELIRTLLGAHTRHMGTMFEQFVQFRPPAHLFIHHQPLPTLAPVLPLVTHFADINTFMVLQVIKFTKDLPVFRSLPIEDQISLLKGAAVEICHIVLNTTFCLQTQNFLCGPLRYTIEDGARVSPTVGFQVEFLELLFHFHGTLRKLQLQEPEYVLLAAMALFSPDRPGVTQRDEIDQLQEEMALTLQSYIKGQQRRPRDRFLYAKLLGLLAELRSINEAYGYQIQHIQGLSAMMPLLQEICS
Sequence of Thyrotropin receptor (Homo sapiens) (P16473 whole entry, looked up): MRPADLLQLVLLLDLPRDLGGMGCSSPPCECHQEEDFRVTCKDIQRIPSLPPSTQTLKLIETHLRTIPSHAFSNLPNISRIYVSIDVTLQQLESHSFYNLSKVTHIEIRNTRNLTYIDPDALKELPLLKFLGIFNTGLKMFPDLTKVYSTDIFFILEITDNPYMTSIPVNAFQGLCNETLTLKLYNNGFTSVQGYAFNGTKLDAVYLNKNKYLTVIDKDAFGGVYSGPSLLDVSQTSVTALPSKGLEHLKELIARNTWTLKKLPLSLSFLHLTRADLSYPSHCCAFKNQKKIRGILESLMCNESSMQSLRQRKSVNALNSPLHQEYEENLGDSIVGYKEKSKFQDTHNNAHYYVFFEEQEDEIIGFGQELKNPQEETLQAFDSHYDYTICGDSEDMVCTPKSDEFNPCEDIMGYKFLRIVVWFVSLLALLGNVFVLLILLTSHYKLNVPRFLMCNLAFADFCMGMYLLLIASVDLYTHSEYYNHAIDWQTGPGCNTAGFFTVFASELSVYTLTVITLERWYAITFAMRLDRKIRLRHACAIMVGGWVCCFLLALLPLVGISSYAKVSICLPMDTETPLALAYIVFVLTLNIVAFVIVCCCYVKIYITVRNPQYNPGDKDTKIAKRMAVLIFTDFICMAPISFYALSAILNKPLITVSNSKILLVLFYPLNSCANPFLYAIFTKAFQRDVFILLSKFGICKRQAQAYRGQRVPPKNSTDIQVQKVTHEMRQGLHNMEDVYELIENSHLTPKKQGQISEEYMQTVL
Sequence of Luciferin 4-monooxygenase (Photinus pyralis) (P08659 whole entry, looked up): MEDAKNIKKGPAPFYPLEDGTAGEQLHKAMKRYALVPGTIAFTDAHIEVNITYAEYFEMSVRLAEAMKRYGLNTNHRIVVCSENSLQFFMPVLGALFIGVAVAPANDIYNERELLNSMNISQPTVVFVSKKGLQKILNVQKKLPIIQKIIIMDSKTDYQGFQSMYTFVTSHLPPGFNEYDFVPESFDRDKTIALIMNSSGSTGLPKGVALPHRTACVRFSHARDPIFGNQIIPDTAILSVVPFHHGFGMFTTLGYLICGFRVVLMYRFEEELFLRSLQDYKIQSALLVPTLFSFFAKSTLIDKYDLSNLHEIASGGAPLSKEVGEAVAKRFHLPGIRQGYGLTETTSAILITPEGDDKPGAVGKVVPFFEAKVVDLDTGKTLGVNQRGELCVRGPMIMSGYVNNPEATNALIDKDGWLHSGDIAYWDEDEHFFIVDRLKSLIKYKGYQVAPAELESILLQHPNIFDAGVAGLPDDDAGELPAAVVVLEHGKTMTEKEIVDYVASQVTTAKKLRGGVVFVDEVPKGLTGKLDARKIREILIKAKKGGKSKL

As to `O=NO`, the Potency result in [1], in assay [2], in [3], in assay [4], in assay [5] and in [7] was “inactive” throughout. Also, the Potency result in assay [11], in [12] and in assay [14] was “inactive” each time. The compound was called inactive in assay [6], in assay [8], in assay [9], in [10] and in assay [13].
Consider `N=C(N)c1ccc(OCCCCCOc2ccc(C(=N)N)cc2)cc1`, for which the Potency result in [1], in [15], in assay [5], in assay [7] and in [11] was “inactive” throughout. The compound was classed as inactive in assay [6], in assay [8], in assay [9], in [10] and in assay [13]. The Potency in assay [12] was 12.2 µM (active) and 16.6 µM (active); in [14], 54.7 µM (active) and inactive.
On to `CC(O)C(=O)O` (stereo not drawn), for which the Potency entry in assay [1], in assay [15], in [2], in [3], in assay [4] and in assay [5] was “inactive” in each case. Also, the Potency result in assay [7], in [11], in assay [12] and in [14] was “inactive” in each case. Also, the result in [6], in assay [8], in [9], in assay [10] and in assay [13] was inactive.
Take `O=C(O)c1cc(N=Nc2ccc(S(=O)(=O)Nc3ccccn3)cc2)ccc1O`: the Potency in assay [1] was 27.4 µM (active) and 27.3 µM (active) and 23.7 µM (active); in [15], 71.3 µM (active) and inactive; in assay [5], 30.7 µM (active) and inactive. For the same compound, the result in assay [6], in [10] and in [13] was inactive. The Potency entry in assay [7], in [11], in assay [12] and in assay [14] was “inactive” in each case.
On to `O=C1NC(=O)c2ccccc21`, for which the Potency entry in [1], in [15], in [2], in assay [3], in assay [4] and in [5] was “inactive” each time. Also, the Potency result in assay [7], in [11], in assay [12] and in assay [14] was “inactive” in each case. In addition, the compound was called inactive in assay [6], in assay [8], in assay [9], in assay [10] and in assay [13].
Take `O=C(O)CCCCC(=O)O`: the Potency entry in [1], in [15], in [2], in assay [5], in [7] and in assay [11] was “inactive” throughout. For the same compound, the Potency result in [12] and in [14] was “inactive” in each case. Further, the compound was classed as inactive in assay [6], in assay [8], in assay [9], in assay [10] and in [13].
`O=C(O)c1[nH]n(-c2ccc(S(=O)(=O)O)cc2)c(=O)c1N=Nc1ccc(S(=O)(=O)O)cc1`: the Potency in [1] is 26.6 µM (active) and 27.4 µM (active) and 28.6 µM (active); in assay [2], 48.7 µM (active) and 28.6 µM (active); in assay [5], 27.4 µM (active) and 45.4 µM (active). Moreover, the Potency entry in assay [15], in assay [3], in assay [4], in assay [7], in [11] and in [12] was “inactive” each time. Further, the Potency result in [14] is “inactive”. The call in assay [6], in assay [9], in assay [10] and in assay [13] was inactive.
Consider `O=C(O)CS`, for which the Potency entry in assay [1], in assay [15], in [2], in assay [5], in assay [7] and in [11] was “inactive” in each case. Besides, the Potency entry in [12] and in [14] was “inactive” throughout. In addition, the compound was classed as inactive in assay [8], in assay [10] and in assay [13].
As for `Nc1ccc(S(=O)(=O)Nc2nccs2)cc1`, the Potency entry in assay [1], in assay [15], in assay [2], in assay [5], in assay [16] and in assay [17] was “inactive” throughout. Besides, the Potency result in [7], in assay [18], in assay [11], in assay [12] and in assay [14] was “inactive” throughout. Besides, the call in assay [6], in assay [8], in assay [10] and in assay [13] was inactive. Besides, the activity change, positive = activation in assay [19] (at 42.5 µM (top of the series)) was 5.51% (inactive); in assay [19] (at 92.4 µM (top of the series)), -7.05% (inactive) and 5.21% (inactive) and 6.11% (inactive).
As to `O=C(O)c1cccc([N+](=O)[O-])c1`, the Potency entry in [1], in assay [15], in assay [2], in assay [5], in assay [7] and in assay [11] was “inactive” each time. In addition, the Potency entry in assay [12] and in assay [14] was “inactive” in each case. The result in assay [8], in [9], in assay [10] and in assay [13] was inactive.
